This note sets out measurements from PubChem BioAssay AID493170 (National Center for Advancing Translational Sciences (NCATS), 2011).

Molecules are shown by their SMILES. Records with an inconclusive call do not appear. A call without a number means that no potency is given here. Activity calls are given as the source filed them. Calls come from the whole dose curve; as a rule, active = well fitted inhibition curve with a large enough effect; inconclusive = small, poorly fitted or top-dose-only effect, or effect the other way; inactive = flat fitted curve, though single readings scatter.
Potency is the fitted concentration of half-maximal effect.

Ubiquitin carboxyl-terminal hydrolase 2 (Homo sapiens), sequence (O75604 whole entry, looked up): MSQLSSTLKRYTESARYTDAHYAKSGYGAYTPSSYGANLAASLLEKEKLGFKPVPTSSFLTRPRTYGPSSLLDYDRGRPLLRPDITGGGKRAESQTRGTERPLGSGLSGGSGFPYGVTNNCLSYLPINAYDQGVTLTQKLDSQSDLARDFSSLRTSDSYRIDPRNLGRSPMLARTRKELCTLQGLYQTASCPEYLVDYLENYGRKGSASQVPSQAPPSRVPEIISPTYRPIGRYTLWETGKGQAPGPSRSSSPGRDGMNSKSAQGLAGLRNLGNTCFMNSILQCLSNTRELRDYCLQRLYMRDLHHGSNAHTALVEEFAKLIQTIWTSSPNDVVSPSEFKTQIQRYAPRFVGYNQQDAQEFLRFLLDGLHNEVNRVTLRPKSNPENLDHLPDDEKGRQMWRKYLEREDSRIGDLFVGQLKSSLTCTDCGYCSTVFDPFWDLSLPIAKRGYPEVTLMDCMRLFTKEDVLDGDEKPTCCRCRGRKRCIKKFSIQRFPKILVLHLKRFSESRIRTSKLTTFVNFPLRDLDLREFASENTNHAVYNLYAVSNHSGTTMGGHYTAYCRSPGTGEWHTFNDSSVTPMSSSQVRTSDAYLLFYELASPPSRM

The assay concerns the target Ubiquitin carboxyl-terminal hydrolase 2 (Homo sapiens) (UniProt O75604). The assay can be described thus: Ub-rhodamine 110 based assay for inhibitors Ubiquitin-specific Protease USP2a. Note: nearly all actives have a fitted effect of over 50% in size. Particulars: USP2a Ub-rhodamine110 cleavage, fluorescence; series mostly up to 38.3 µM. Summed up:
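5 nM USP2a preincubated with compounds for 30 min at RT in 20 mM Tris-HCl pH 8.0, 2 mM CaCl2, 2 mM beta-mercaptoethanol, 0.05% CHAPS. Cleavage of 150 nM Ub-rhodamine 110 read kinetically (Ex 485/Em 531) for 7 min.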
As for `Cc1ccc(N2CN=c3s/c(=C\c4cccnc4)c(=O)n3C2)cc1`, the Potency entry was “inactive”.

Regarding `CCOc1ccc(NC(=O)c2cccc(-n3cnnn3)c2)cc1`, the Potency result was “inactive”.

With `CCOc1cc(N2CCOCC2)c(OCC)cc1NC(=O)Cc1cn2ccsc2n1`, the Potency result is “inactive”.

Turning to `Cc1[nH]c2ccccc2c1C(c1ccccn1)c1c(C)[nH]c2ccccc12`, the Potency entry was “inactive”.

For `N#CC(c1ccccc1)c1ccc(C(=O)c2ccc(F)cc2)cc1` (centres undefined), the Potency entry was “inactive”.

Turning to `CN(c1ccccc1)S(=O)(=O)c1ccc(Cl)c(C(=O)NCCc2c[nH]c3ccccc23)c1`, the Potency result was “inactive”.

For `C#CCOCCOCCOCCNc1nc(N2CCN(C(=O)CCCCCCCCCCNC(=O)[C@@H](CCC(=O)O)n3cc(CCCCCN)nn3)CC2)nc(N2CCN(C(=O)CCCCCCCCCCNC(=O)[C@H]([C@@H](C)CC)n3cc(CCCCCN)nn3)CC2)n1`, the Potency entry was “inactive”.

Turning to `O=[N+]([O-])c1ccc(Sc2nnnn2-c2ccccc2)c(Cl)c1`, the Potency result was “inactive”.

With `COc1cc(C)ccc1OCCOc1cc(C)ccc1Cl`, the Potency result is “inactive”.

`Nc1cc(=O)[nH]c(SCc2cccc(Cl)c2)n1`: the Potency entry was “inactive”.

Turning to `O=C(Nc1ccc2c(c1)OCO2)NC1(C(F)(F)F)Oc2ccccc2O1`, the Potency entry is “inactive”.

In the case of `Nc1cc(N)nc(SCC(=O)N2CCCCC2)n1`, the Potency result is “inactive”.

Take `COc1cc(-c2nc(-c3ccc4c(c3)-c3ccccc3S4(=O)=O)c(-c3ccccc3)[nH]2)cc(OC)c1O`: the Potency entry was “inactive”.

As for `CC(C)OCCCNC(=O)CN1C(=O)CC(C)(C)S(=O)(=O)c2ccccc21`, the Potency entry was “inactive”.

As for `Cc1ccc(C(=O)C(=S)N2CCOCC2)cc1`, the Potency entry is “inactive”.

For the compound `CCO[C@H]1OC(C(=O)N2CCCCCCC2)=C[C@@H](c2ccc(C(F)(F)F)cc2)[C@@H]1CCCO`, the Potency entry was “inactive”.

As for `COc1cccc(N2CCN(C(=O)CN(C)S(=O)(=O)c3ccc4c(c3)CCC(=O)N4)CC2)c1`, the Potency result was “inactive”.

With `NS(=O)(=O)c1ccc(NC(=O)/C=C/c2cn(-c3ccccc3)nc2-c2cccc(Cl)c2)cc1`, the Potency was 8.91 µM (active).

For the compound `Cn1c2ccccc2c2nnc(SC3CCOC3=O)nc21` (centres undefined), the Potency entry is “inactive”.

Regarding `CCC(C(=O)NCc1ccccc1OC)n1nc(C)n2c(cc3occc32)c1=O` (centres undefined), the Potency result is “inactive”.

Take `C#CCOCCOCCOCCNc1nc(N2CCN(C(=O)CCCCCCCCCCNC(=O)[C@H](CCCCN)n3cc(CCO)nn3)CC2)nc(N2CCN(C(=O)CCCCCCCCCCNC(=O)[C@H](CCCCN)n3cc(C[C@@H](C)CC)nn3)CC2)n1`: the Potency result is “inactive”.

Take `CC(NC(=O)COc1ccccc1-c1ccccc1)c1ccccc1` (centres undefined): the Potency entry was “inactive”.

Consider `Cc1ccc(C2(C)NC(=O)N(CC(=O)c3ccc(Cl)s3)C2=O)cc1` (centres undefined), for which the Potency is 11.2 µM (active).

As for `CN(C)c1ccc(-c2ccccc2)nn1`, the Potency entry is “inactive”.

With `CC(C)c1ccc(Nc2nnc(SCC(=O)c3nnc(-c4ccccc4)o3)s2)cc1`, the Potency was 2.82 µM (active).

For `CCOc1ccc(NC(=O)c2ccc(NC(=O)COC(=O)c3ccc(NC(=O)CC#N)cc3)cc2)cc1`, the Potency was 3.98 µM (active).

As to `Cc1ccc(N=C2NC(=O)/C(=C/C=C/c3ccco3)S2)cc1`, the Potency was 7.08 µM (active).

On to `O=C(CSc1nnc(SCc2ccccc2)s1)N/N=C/C=C/c1ccco1`, for which the Potency is 6.31 µM (active).

Consider `CC(OC(=O)c1nsc(Cl)c1Cl)C(=O)NCc1ccco1` (centres undefined), for which the Potency entry was “inactive”.

Regarding `O=C(O)c1cccc(S(=O)(=O)NNc2ccccc2C(F)(F)F)c1`, the Potency entry is “inactive”.

Turning to `CCCCOC1(c2ccccc2)NC(=S)NN=C1c1ccccc1` (centres undefined), the Potency entry is “inactive”.

Consider `O=C(COC(=O)c1cc(-c2ccc(Cl)s2)nc2ccccc12)NCc1ccco1`, for which the Potency was 11.2 µM (active).

For `O=C(CC1Oc2ccccc2NC1=O)NCc1ccc(Cl)cc1` (centres undefined), the Potency entry is “inactive”.

Take `Cc1ccc(S(=O)(=O)N2[C@@H](c3ccc(C(C)(C)C)cc3)C(C(=O)O)=CC[C@H]2c2cccc(Cl)c2)cc1`: the Potency was 5.62 µM (active).

With `CCn1nnnc1SCC(=O)Nc1cccc(C)n1`, the Potency result is “inactive”.

Consider `Cc1c(C(=O)Nc2ccc3c4c(cccc24)CC3)cccc1[N+](=O)[O-]`, for which the Potency result was “inactive”.

For the compound `Cc1onc(-c2ccccc2)c1C(=O)N1CCN(C)CC1`, the Potency entry is “inactive”.

As to `Cc1cc(NC(=O)c2cccc(S(=O)(=O)N(C)C)c2)n(-c2ccccn2)n1`, the Potency result was “inactive”.

With `O=C(C1CCCN(S(=O)(=O)c2cccc3cccnc23)C1)N1CCN(c2ccccc2F)CC1` (centres undefined), the Potency result was “inactive”.
